From PubChem BioAssay (NCI)
Compounds without any hit were thinned out: in the full panel of roughly 79,000, 15% have a hit. Cut-off read from the data, not from the text of the source: active = growth inhibition above about 70%; inactive = the rest.

How the values were obtained:
[1] = NCI Yeast Anticancer Drug Screen. Data for the rad50 strain (AID 155);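 note: 0% = growth of vehicle-only cultures of the same strain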; conditions: S. cerevisiae rad50 strain growth inhibition, stronger effect = higher value; at 50.0 µM unless noted
In short: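 Cells are treated with compound, grown, and their growth is then scored against vehicle-only cultures of the same repair-deficient yeast strain.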

[2] = NCI Yeast Anticancer Drug Screen. Data for the mec2-1 strain (AID 157); conditions: S. cerevisiae mec2-1 strain, stronger effect = higher value; at 50.0 µM unless noted
In short: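 Mutant yeast (mec2-1) grown with compound; growth inhibition relative to vehicle control reported.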

[3] = NCI Yeast Anticancer Drug Screen. Data for the sgs1 mgt1 strain (AID 161);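 note: 0% = growth of cultures given vehicle only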; conditions: S. cerevisiae sgs1 mgt1 strain, stronger effect = higher value; at 50.0 µM unless noted
In short: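 This yeast growth screen uses a strain with defined DNA-repair lesions; compound-treated growth is compared with vehicle-treated growth.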

[4] = NCI Yeast Anticancer Drug Screen. Data for the cln2 rad14 strain (AID 165);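 note: 0% = growth equal to vehicle treated cultures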; conditions: S. cerevisiae cln2 rad14 strain, stronger effect = higher value; at 50.0 µM unless noted
In short: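 Readout is yeast growth inhibition versus vehicle-treated controls, using a strain with cln2 and rad14 alterations exposed to compound.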

[5] = NCI Yeast Anticancer Drug Screen. Data for the bub3 strain (AID 167); conditions: S. cerevisiae bub3 mutant strain, stronger effect = higher value; at 50.0 µM unless noted
In short: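 Part of a panel of yeast mutants defective in DNA damage repair or cell cycle regulation. Each strain is grown with compound, and inhibition is calculated relative to solvent-treated cultures.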

[6] = NCI Yeast Anticancer Drug Screen. Data for the mlh1 rad18 strain (AID 175); conditions: S. cerevisiae mlh1 rad18 strain growth inhibition, stronger effect = higher value; at 50.0 µM unless noted
In short: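 Genetically defined yeast (DNA repair-deficient) exposed to compounds; growth inhibition determined relative to vehicle.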

Measured: growth inhibition

CN(C)C(CCC(=O)NC(C)(C)C)CC(=O)NC(C)(C)C (stereo not given)
inactive: [1] 0.2% | [2] 5% | [3] 11.7% | [4] -2.35% | [5] 6.95% | [6] -8.65%

COc1ccccc1NC(=O)C(/C=N/C(=S)NNC(C)=O)=C(/C)O
inactive: [1] 0.7% | [2] -16.2% | [3] -27% | [4] -5.9% | [5] -12.6% | [6] 2.45%

COc1ccc(CCn2c(=O)c3ccccc3n(C)c2=O)cc1
inactive: [1] 17.9% | [2] -4.2% | [3] 13.2% | [4] 34.2% | [5] 41.6% | [6] 0.8%

O=C(CCCCl)N1CCCCCC1
inactive: [1] -5.25% | [2] 11.6% | [3] -17.5% | [4] -37% | [5] 15.1% | [6] 5.7%

CC12OC3(C)C4CC1C1(C)OC4(C)C3C(O)C21 (stereo not given)
inactive: [1] -0.8% | [2] 4.8% | [3] -3.7% | [4] -16.6% | [5] -6.5% | [6] 10.3%

COc1cc(NC(C)=O)c2c(c1)SCC(=O)N2
inactive: [1] 3.2% | [2] -34.5% | [3] -3.7% | [4] 5.2% | [5] 24% | [6] 1.4%

CN(N)c1nc(N)c(C#N)c(C#N)c1C#N
inactive: [1] -16.8% | [2] -22.5% | [3] -4.9% | [4] 11.7% | [5] -2.65% | [6] 3.9%

O=C(CNc1nncs1)NO
inactive: [1] 15.1% | [2] -8.95% | [3] 0.3% | [4] 1.05% | [5] -1.35% | [6] -1.7%

Clc1cccc(NC2=NCCN=C(Nc3cccc(Cl)c3Cl)SS2)c1Cl
inactive: [1] 8.6% | [2] -17.5% | [3] -0.75% | [4] 5.85% | [5] 3.75% | [6] 6.55%

CCOc1ccc(C(C)c2cc3c(cc2OCC(=O)O)OCO3)cc1 (stereo not given)
inactive: [1] 0.65% | [2] -6.4% | [3] -8.45% | [4] 25.1% | [5] -6.9% | [6] -11.6%

Cc1cc(OCC(=O)O)cc(C)c1C
inactive: [1] 1% | [2] -8.5% | [3] -15.1% | [4] -18.6% | [5] -4.55% | [6] -1.45%

CCO[C@@H]1OC(=O)[C@H]2C(c3ccccc3Cl)=NO[C@@H]12
inactive: [1] -33.1% | [2] -30.9% | [3] -13.2% | [4] -6.65% | [5] 14.2% | [6] 0.35%

O=C(NCc1ccc(Cl)cc1)NC1CCCCC1
inactive: [1] 5.75% | [2] 36.9% | [3] 35.5% | [4] 2.7% | [5] 20.9% | [6] 46%

CCCCC(O)CCC (stereo not given)
inactive: [1] -30.4% | [2] -52.4% | [3] -24.8% | [4] 4.85% | [5] -48.7% | [6] -33.5%

CN(C)c1nc(NC(=O)NC(=O)c2c(F)cccc2F)nc(N(C)C)n1
inactive: [1] -2% | [2] 11.3% | [3] 1.55% | [4] 8.45% | [5] 18.8% | [6] 10.3%

O=C(O)/C(I)=C(\I)c1ccccc1
inactive: [1] -0.55% | [2] -6.7% | [3] 4.7% | [4] -9.3% | [5] 2.45% | [6] 8.5%

CCOc1nc(=O)n(C2OC(CO)C(O)C2O)s1 (stereo not given)
inactive: [1] 26.4% | [2] -1.35% | [3] -3.7% | [4] -34.1% | [5] -5.65% | [6] 2.5%

COC(=O)c1ccccc1OC
inactive: [1] 20.1% | [2] 15.8% | [3] -2.2% | [4] 6.75% | [5] -2.05% | [6] 3.1%

CCCCCCCCCCCC(=O)NCc1ccc(OC(=O)CCCCCCCCCCC)c(OC)c1
inactive: [1] -7.55% | [2] -9.8% | [3] -6.3% | [4] -34.1% | [5] 4.1% | [6] -8.85%

CCOP(=O)(C/C(=N/NC(C)(C)C)C(=O)Nc1nc2ccc(C)cc2s1)OCC
inactive: [1] -14% | [2] 3.7% | [3] -26.1% | [4] -30.4% | [5] -0.5% | [6] -18.6%
